Among the data in the supplement of paper PMC6555819 are PBM binding z-score values, retold here.

The subject of the first assay is PPARg:RXRa IVT, anti-PPARg (NR concentration 270 nM, RXRa partner concentration 90 nM). The experiment in a line: PBM binding z-score (relative to random genomic background probes); higher = stronger binding; sequences stand for … in GC…GCGATTGACAGCGTAGAATGAAGG
In a few lines:
(§1)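 Random background probes are the reference for binding z-scores. These scores derive from regression-normalized fluorescence on custom Agilent 4×180K protein-binding microarrays incubated 1 h with ligand-free nuclear receptor dimers. Binding was detected with antibodies against each partner (one per run).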
GCGACTGGGCCATCAGCAGGTTACCATAACTTAA displayed a PBM binding z-score of 2.04.
The same measure, in the same setting: as for CCGACTGGGGCCGAAAGGTTACCATACCATCCGG, the figure is 0.138; as for GCTCGGAGGACAACGTCAGAGCTTTGTCCGTAGA, -0.67.
Same read-out and setting: as for TCATATTGGTAAAGGTGAAAGTCGAACGATATGA, the figure is 1.69.
In the case of TGAATGAGGTTCAAGATCAGGGAACGTGGCGTCG, the PBM binding z-score came to 0.696.
Still for that read-out and setting: with TAGCCTAGGTCATTCAGGGGCCAGGATAGAAAGC the figure was 2.85; with AGTCAAAGTTCATCTAGGTAATGTAAGATATGCT, 3.31; with CGAACTAGGTCACTGACAGGACAGTGAATAGTAA, 8.43.
On the same count and under the same terms, as for GATACAGGGTCAGCTAGAGGCTAGAGTATGGAAA, the figure is 2.17; as for TCTAGCAGGCCAGAGGGTAACTCAAGAGGTACGG, 0.376.
Same read-out and setting: as for ATCTCTAGGTAGAGTTCAGTGAAAGATCGATAGA, the figure is 0.789; as for TGAATGAGGTTAAAGTTCAGGGAACGTGGCGTCG, 5.08.
The sequence TCTATTAGATGATTAGGGCAACCGAAACAGCGGA registered a PBM binding z-score of 1.09.
In the case of ATATGTAGGTTAAGGGTCATTCTGGTTGGTTCGC, the PBM binding z-score worked out at 7.51.
CGTCCAAGGTCAAAGTTCAGTGAAGAGATGACGG: the PBM binding z-score amounted to 5.08.
The same measure, in the same setting: as for GTTCGGAGGACAAGGTCAGAGCTTTGTCCGTAGA, the figure is 0.927; as for TCGAGTAGGGTACCAATGGGGCATTCAGCTTTCT, 1.1.
Sequence CGAACTAGGTCAAGAACAGTGAATCTCCGCACGC gave a PBM binding z-score of 8.06.
The same measure, in the same setting: as for TCTTGTAGAGCAAAGGTTAAGAAAGCCGAAGCCT, the figure is 4.15.
Same read-out and setting: with CCGACTGGGCCAAAAAGGTCATTGATGCCGATAA the figure was 2.62; with AAAATGAGGTTACCAAAGATCAGGGAAACGCTTG, 4.33.
On to TCATATAGGTAAACAGGGGAAAGTCCGTAAGTTA, for which the PBM binding z-score was determined as 3.46.
On the same count and under the same terms, with CCAGAAAGGTGAGAAGGTAACTCAGCCTCGATTA the figure was 1.98; with GCTTACGGGTCAAAGGTTATTGCATGAATAGAAT, 5.79.
On the same count and under the same terms, with CAAACTAGGTCAAATGTCAAAGTCGAGCCAACCA the figure was 8.6.
Same read-out and setting: with CGAACTAGGTCATCCAGGACAGCGAATACATTGA the figure was 8.15; with TCATATAGGTAAACAGGTGACAGTCCGTAAGTTA, 4.6; with GCAGACAGGTGAAACGCAGGTAACACAGGGTGGC, 0.202.
AGAATGAGCTTATACGTAGATCAGGGAAGAAAGT yielded a PBM binding z-score of -0.676.
In turn, TCTGCTAGGTCAGTTGGTAAGCTAACGAGCTGCC registered a PBM binding z-score of 2.46.
In turn, TCTATTAGTTGATGGGCAACCGACGAGTCCGTTT showed a PBM binding z-score of 0.211.
On the same count and under the same terms, as for ACTACTTGGTCAGCTGAGGTCACACACAATTCGG, the figure is 2.81; as for ATCGAAAGGTCGAGCTGAGTATAGAGAAAGGGAA, 1.22.
The sequence TCTGCTAGGTCAGTTGGTCACCTAACGAGCTGCC gave a PBM binding z-score of 3.77.
Sequence CCGACTGGGGCATAAGGTTAGCATAAGCCAGCCC had a PBM binding z-score of 2.86.
CGAACTAGGTTAGAACAGGACAGTGAAGGATGAT gave a PBM binding z-score of 4.21.
On the same count and under the same terms, with ATACCCAGGTGATCGTGAGGTCGTTGATACTAAC the figure was 1.1; with TAGCCTAGGGCATGCGGGCCAGTATAGTGTCGGC, 0.354.
Still for that read-out and setting: with ATATGTAGGTTAGCTGTGGTCATTCAGACTAGGC the figure was 6.07.
The same measure, in the same setting: as for TCTAGCAGGCCAGAGAGTCACTCAAGAGGTACGG, the figure is -0.685.

The test system of another assay is PPARg DBDmut:RXRa IVT, anti-PPARg (DBD mutation: PPARg1 K132A/R137A, NR concentration 270 nM, RXRa partner concentration 90 nM). The assay is described as above. In a few lines:
as §1
As for GCGACTGGGCCATCAGCAGGTTACCATAACTTAA, the PBM binding z-score was -0.993.
CCGACTGGGGCCGAAAGGTTACCATACCATCCGG had a PBM binding z-score of -1.16.
For the sequence GCTCGGAGGACAACGTCAGAGCTTTGTCCGTAGA, the PBM binding z-score is -2.
Sequence TCATATTGGTAAAGGTGAAAGTCGAACGATATGA returned a PBM binding z-score of 0.994.
Consider TGAATGAGGTTCAAGATCAGGGAACGTGGCGTCG, for which the PBM binding z-score amounted to 0.378.
On the same count and under the same terms, with TAGCCTAGGTCATTCAGGGGCCAGGATAGAAAGC the figure was 0.258; with AGTCAAAGTTCATCTAGGTAATGTAAGATATGCT, 1.3; with CGAACTAGGTCACTGACAGGACAGTGAATAGTAA, 0.923.
In turn, GATACAGGGTCAGCTAGAGGCTAGAGTATGGAAA returned a PBM binding z-score of -0.0888.
Still for that read-out and setting: with TCTAGCAGGCCAGAGGGTAACTCAAGAGGTACGG the figure was -0.698.
On the same count and under the same terms, with ATCTCTAGGTAGAGTTCAGTGAAAGATCGATAGA the figure was 1.33; with TGAATGAGGTTAAAGTTCAGGGAACGTGGCGTCG, 1.25; with TCTATTAGATGATTAGGGCAACCGAAACAGCGGA, 0.897.
With ATATGTAGGTTAAGGGTCATTCTGGTTGGTTCGC, the PBM binding z-score came to 2.31.
As for CGTCCAAGGTCAAAGTTCAGTGAAGAGATGACGG, the PBM binding z-score is 0.409.
GTTCGGAGGACAAGGTCAGAGCTTTGTCCGTAGA had a PBM binding z-score of -0.706.
The sequence TCGAGTAGGGTACCAATGGGGCATTCAGCTTTCT yielded a PBM binding z-score of -1.19.
On the same count and under the same terms, with CGAACTAGGTCAAGAACAGTGAATCTCCGCACGC the figure was 0.866; with TCTTGTAGAGCAAAGGTTAAGAAAGCCGAAGCCT, 0.281; with CCGACTGGGCCAAAAAGGTCATTGATGCCGATAA, -1.21.
Same read-out and setting: as for AAAATGAGGTTACCAAAGATCAGGGAAACGCTTG, the figure is 2.73.
On to TCATATAGGTAAACAGGGGAAAGTCCGTAAGTTA, for which the PBM binding z-score was found to be 1.62.
Same read-out and setting: with CCAGAAAGGTGAGAAGGTAACTCAGCCTCGATTA the figure was -0.302; with GCTTACGGGTCAAAGGTTATTGCATGAATAGAAT, 2.15; with CAAACTAGGTCAAATGTCAAAGTCGAGCCAACCA, 1.94.
Still for that read-out and setting: with CGAACTAGGTCATCCAGGACAGCGAATACATTGA the figure was 1.97; with TCATATAGGTAAACAGGTGACAGTCCGTAAGTTA, 1.49.
The sequence GCAGACAGGTGAAACGCAGGTAACACAGGGTGGC displayed a PBM binding z-score of 0.00158.
For AGAATGAGCTTATACGTAGATCAGGGAAGAAAGT, the PBM binding z-score was determined as 0.558.
On the same count and under the same terms, as for TCTGCTAGGTCAGTTGGTAAGCTAACGAGCTGCC, the figure is -0.0986; as for TCTATTAGTTGATGGGCAACCGACGAGTCCGTTT, 0.778; as for ACTACTTGGTCAGCTGAGGTCACACACAATTCGG, 0.583.
For ATCGAAAGGTCGAGCTGAGTATAGAGAAAGGGAA, the PBM binding z-score was 1.33.
With TCTGCTAGGTCAGTTGGTCACCTAACGAGCTGCC, the PBM binding z-score came out at 1.37.
CCGACTGGGGCATAAGGTTAGCATAAGCCAGCCC gave a PBM binding z-score of -1.39.
As to CGAACTAGGTTAGAACAGGACAGTGAAGGATGAT, the PBM binding z-score stood at 0.977.
Take ATACCCAGGTGATCGTGAGGTCGTTGATACTAAC: the PBM binding z-score was found to be 0.599.
Still for that read-out and setting: with TAGCCTAGGGCATGCGGGCCAGTATAGTGTCGGC the figure was -0.499; with ATATGTAGGTTAGCTGTGGTCATTCAGACTAGGC, 2.72; with TCTAGCAGGCCAGAGAGTCACTCAAGAGGTACGG, -1.43.
